# About 140 (11%) of roughly 1,300 compounds were called active. A selection follows. Results with a measured potency or affinity are listed apart. Values without a mark were called inactive. How the calls were made is not given here.
# Molecular target: Prostaglandin E2 receptor EP2 subtype (Homo sapiens) (UniProt P43116)
# Assay: compounds shifting PGE2 potency at EP2 – cell-based, human EP2, PGE2 EC50 shift, dose response (AID 1421)
# Conditions: EP2-expressing cells, PGE2 EC50 shift by compound; at 20 µM
# Chain of Prostaglandin E2 receptor EP2 subtype (Homo sapiens) (P43116 whole entry, looked up): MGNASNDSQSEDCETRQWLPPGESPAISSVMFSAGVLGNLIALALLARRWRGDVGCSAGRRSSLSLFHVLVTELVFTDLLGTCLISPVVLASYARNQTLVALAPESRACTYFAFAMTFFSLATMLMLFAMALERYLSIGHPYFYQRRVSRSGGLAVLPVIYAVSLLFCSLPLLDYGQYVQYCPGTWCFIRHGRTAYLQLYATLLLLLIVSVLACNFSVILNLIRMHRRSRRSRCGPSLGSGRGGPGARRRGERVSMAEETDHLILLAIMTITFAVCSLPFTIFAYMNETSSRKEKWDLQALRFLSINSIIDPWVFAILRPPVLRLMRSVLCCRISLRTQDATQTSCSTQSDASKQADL
row,SMILES,PGE2 EC50 with compound [nM]
1,CC1CCCN(C(=O)CSc2cnc3ccccc3n2)C1 (stereo not drawn),1.42
2,CCOC(=O)c1c(N)sc2c1CCC(CC)C2 (stereo not drawn),0.46
3,COCC(=O)Nc1sc2c(c1C(=O)OC)CCC(C)C2 (stereo not drawn),0.38
4,CCn1nnnc1SCC(=O)Nc1cccc(C)n1,1.23
5,COc1cccc(C2=NN(C(=O)c3cccs3)C(O)(C(F)(F)F)C2)c1 (stereo not drawn),0.25
6,CN(C)c1nccc(N(Cc2ccccc2)Cc2ccccc2)c1C#N,0.29
7,S=C(Nc1ccccc1Cl)N(Cc1ccccc1)Cc1ccccn1,0.41
8,Cc1ccc(C(C)C)c(OCCn2c(=O)oc3ccccc32)c1,0.33
9,CC(C)(C)C1CCc2onc(C(=O)Nc3cccnc3)c2C1 (stereo not drawn),0.4
10,c1ccc(C2Nc3ccccc3Oc3ccccc32)cc1 (stereo not drawn),0.21
11,O=C(NCCC1=CCCCC1)c1cccc2c1C(=O)N(C1CCCCC1)C2,1.89
12,Cc1ccc(S(=O)(=O)N2c3ccccc3OCC2C(C)(C)C)cc1 (stereo not drawn),0.14
13,Cc1ccc2c(c1)N(S(=O)(=O)c1ccc(F)cc1)C(C(C)(C)C)CO2 (stereo not drawn),0.45
14,CCC(=O)N(CC)c1nc(-c2cc(OC)ccc2OC)cs1,0.24
15,CCCOP(=O)(OCCC)c1nc(-c2ccccc2)oc1NCc1ccccc1,0.15
16,CCOc1ccc(OCC)c(NC(=O)CN2CCN(c3cccc(C)c3)CC2)c1,0.86
17,O=C(O)c1cc(C(=O)O)cc(N2C(=O)c3ccccc3C2=O)c1,0.39
18,O=C1CCCc2ccccc2N1Cc1c(Cl)cccc1Cl,0.64
19,O=c1c2ccccc2c(-c2ccccc2)nn1Cc1c(Cl)cccc1Cl,0.41
20,CN(Cc1cccs1)c1nc(-c2cccnc2)nc2ccccc12,0.64
21,O=c1c2ccccc2c2ccccc2c(=O)n1Cc1ccco1,0.45
22,CC(C)CCn1c(O)c(N=NC(=O)c2ccco2)c2ccccc21,0.33
23,CCCCn1c(C)cc(C)c(S(=O)(=O)c2ccccc2C)c1=O,0.31
24,CC(C)CCn1c(Oc2ccc(Cl)cc2)nc2c1c(=O)n(C)c(=O)n2C,0.31
25,CCCN(CCC)C(C)C(=O)NCC1(c2ccccc2)CCCC1 (stereo not drawn),0.23

row,SMILES,PGE2 EC50 with compound [nM]
1,CCSc1nc2ccccc2n1Cc1ccccc1F,0.31
2,CC1CCN(C(C)C(=O)Nc2ccccc2-c2ccccc2)CC1 (stereo not drawn),0.26
3,Cc1ccc(S(=O)(=O)NCC(=O)OCN2C(=O)c3ccccc3C2=O)cc1,2.7
4,Cc1ccc(S(=O)(=O)c2ccc(Oc3cccc(C)c3)cc2)cc1,0.66
5,COc1ccc(OCC(=O)NC(=S)Nc2ccc3c4c(cccc24)CC3)cc1,11.2
6,COc1ccc(C2=Nn3c(nnc3-c3ccccc3)SC2)cc1OC,0.88
7,CN(C)c1nc(N2CCOCC2)nc(N(c2ccccc2)c2ccccc2)n1,0.59
8,COc1ccc(-c2cc(C(F)(F)F)n3nc(C(=O)N(C)Cc4ccccc4)cc3n2)cc1OC,0.42
9,Cc1cnn(-c2nc(-c3ccccc3)cc(-c3ccccc3)n2)c1,0.56
10,c1ccc(Nc2nc(N3CCNCC3)nc(N3CCOCC3)n2)cc1,0.98
11,COc1ccc(-c2cc(C(F)(F)F)nc(NC3CCCC3)n2)cc1OC,0.54
12,CC(=O)c1sc2nc(-c3ccc(C)cc3)c3c(c2c1N)CCCC3,0.52
13,O=C(/C(=C/O)N=Nc1ccccc1)c1cccs1,2.24
14,COCCOC(=O)c1c(C)oc2ccc(OCc3ccccc3)cc12,0.53
15,c1ccc(Oc2nc3ccccc3n3cccc23)cc1,0.38
16,Cc1cc(C)c2c(n1)sc1c(=O)n(Cc3ccccc3Cl)nnc12,0.29
17,O=C1c2ccccc2OC2(C=Cc3ccccc3O2)N1Cc1ccccc1 (stereo not drawn),0.27
18,Clc1ccc(-c2nn3c(-c4ccccc4)nnc3s2)cc1,1.36
19,CCCCOC(=O)Sc1nc2ccccc2o1,2.08
20,COc1ccc(-c2cc(C(F)(F)F)nc(NCc3ccco3)n2)cc1OC,0.48
21,COc1ccc(C(=O)NCCCN2CCOCC2)cc1OC,0.55
22,CC(=O)Oc1c2c(c3c(c1CC=C(C)C)O[C@]14C(=C[C@@H]5CC1C(C)(C)OC4(C/C=C(\C)C(=O)O)C5=O)C3=O)OC(C)(CCC=C(C)C)C=C2 (stereo partly drawn),7.31
23,O=c1cc(N2CCCCC2)c(-c2ccccc2)nn1Cc1c(Cl)cccc1Cl,1.07
24,O=c1cc2c(nn1Cc1c(Cl)cccc1Cl)-c1ccccc1CC2,0.74
25,Cc1ccc(Oc2nc(-c3ccccc3)ncc2S(C)(=O)=O)cc1,0.58

row,SMILES,PGE2 EC50 with compound [nM]
1,O=C(O)c1ccc(CNCc2cccc(Cl)c2Cl)cc1,1.05
2,CCOC(=O)C1=CN(CC2CCCO2)C=C(C(=O)OCC)C1c1ccccc1C(F)(F)F (stereo not drawn),0.31
3,C=CCC1(C)C(=O)N(c2ccccc2)c2ccccc21 (stereo not drawn),0.38
4,Brc1cccc(-c2nnc(SCc3ccon3)n2-c2ccccc2)c1,0.48
5,COc1ccc(Oc2cc(C(F)(F)F)nc(N(C)C)n2)cc1,0.6
6,Cc1cc(C)n(-c2nc(C)nc3c2cnn3-c2ccccc2)n1,0.41
7,COC(=O)c1ccc(-c2ccco2)n1Cc1cccc(C)c1,0.17
8,Cc1nn(Cc2c(Cl)cccc2Cl)c(C)c1C(=O)NCc1ccc(C)n1C,0.76
9,O=C(CSc1nc2cc(Cl)ccc2s1)N1CCCc2ccccc21,0.24
10,C/C(=N\N=C(c1ccccc1)c1ccccc1)c1ccco1,0.47
11,CCOc1ccccc1NC(=O)c1c(Br)cnn1C,0.79
12,CCOC(=O)c1ccccc1NC1c2ccccc2C(=O)N1c1cc(C)ccn1 (stereo not drawn),0.34
13,CCOc1ccccc1Cn1c(=O)oc2ccc(C)cc21,0.36
14,O=C(CSc1ncnc2c1oc1ccccc12)Nc1cccc(F)c1,2.94
15,COc1cccc(/C=N/c2oc(-c3ccccc3)cc2C#N)c1O,8.67
16,COc1ccc(Nc2nc(-c3cc4cccc(OC)c4oc3=O)cs2)cc1,0.92
17,O=C(CSc1nnc(COc2ccccc2)n1-c1ccccc1)c1ccccc1,0.74
18,Cc1cc(C)cc(OC2CCCCC2NS(=O)(=O)c2ccccc2)c1 (stereo not drawn),0.48
19,C=CCOc1ccccc1CNc1ccccc1C,0.32
20,COc1ccccc1C(=O)NC(=S)Nc1cc(C(=O)O)ccc1C,0.34
21,Cc1cc(SCC(=O)NCCC2=CCCCC2)nc2ccccc12,0.21
22,CCCc1cc(=O)n2[nH]c(NCc3cccs3)nc2n1,0.94
23,N#CN=C1SCCS1,0.67
24,CSc1ncnc2sc(C)c(C)c12,0.56
25,C=CCSc1ncnc2sc(C)c(C)c12,0.85

row,SMILES,PGE2 EC50 with compound [nM]
1,CC(C)c1ccc2c(c1)CCC1C(C)(C(N)=O)CCCC21C (stereo not drawn),0.38
2,Cn1c(/C=C/N(Cc2ccccc2)c2ccccc2)c([N+](=O)[O-])c(=O)n(C)c1=O,0.45
3,CCN(CC)CCN1C(=O)c2cccc3cc(N)cc(c23)C1=O,0.76
4,Brc1ccccc1Cn1c(-c2cscn2)nc2ccccc21,0.39
5,c1ccc(-c2n[nH]nc2-c2ccccc2)cc1,0.21
6,FC(F)(F)c1nnc(-c2ccccc2)nc1Sc1ccccc1,0.72
7,CCN1C(=O)/C(=C2/C=CC=CN2C)SC1=S,0.94
8,Nc1ccccc1CCCC(=O)O,0.94
9,COc1cc2ccccc2cc1C(=O)NC(=S)Nc1cccc(C(=O)O)c1,6.94
10,CC1CCCCN1C(=O)/C(=C\c1ccccc1)c1ccccc1 (stereo not drawn),0.44
11,Cc1sc(NC(=O)CN2CCOCC2)c(C(=O)c2ccccc2)c1C,0.63
12,O=C(Nc1ccccc1Oc1ccccc1)c1ccccc1F,0.17
13,CCc1ccccc1NC(=S)N(Cc1ccco1)C(C)c1cccs1 (stereo not drawn),0.38
14,CCOC(=O)C1=C(N)OC(C)=C(C#N)C1c1ccco1 (stereo not drawn),0.56
15,S=c1[nH]nc(C2CCCCC2)n1Cc1ccccc1,0.39
16,C=CCc1cc(C=O)cc(OC)c1OCc1ccc(Cl)cc1,0.92
17,CNC(=O)NC(=O)CSc1nc(-c2cccs2)c(C#N)c(=O)[nH]1,15.8
18,CC(Cc1ccccc1)NC(=O)C1(c2ccccc2)CCOCC1 (stereo not drawn),1.12
19,CCOC(=O)c1cnc2c(c(C)nn2C)c1Oc1ccc(Cl)cc1,0.52
20,C=CCn1c(=O)c(C(=O)NCCc2ccccc2)c(O)c2ccccc21,0.5
21,CC(C)Cc1nc(SCc2cccnc2)c2c(=O)n(C)c(=O)n(C)c2n1,0.37
22,Cc1ccc2nc(SCC(=O)NCc3ccco3)c(C)cc2c1,0.5
23,COc1cc(OC)c2c(OC)c(-c3ccc4c(c3)OCO4)c(=O)oc2c1,0.39
